This is an account of results in PubChem BioAssay (EPA / NIEHS).

Common to all, as to conditions: mRNA level, 48 h; actives raise or lower the signal
Read-out in one test: BCL2L11 (gene 10018)
Nature of the test: LTEA_HepaRG_BCL2L11: Life Technologies and Expression Analysis (LTEA) Assay for Bcl-2 (BCL2L11) gene using HepaRG (AID 2283473). An outline of the steps:
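Cells were plated, cultured 48 h, switched to serum-free induction medium, then dosed in duplicate for 48 h at eight half-log concentrations up to 100 uM. Lysates underwent RNA isolation and TaqMan qRT-PCR; gain or loss versus DMSO was fitted.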

Read-out in test [1]: Apolipoprotein A-V (APOA5) gene, APOA5 (gene 116519)
Nature of the test: LTEA_HepaRG_APOA5: Life Technologies and Expression Analysis (LTEA) Assay for Apolipoprotein A-V (APOA5) gene using HepaRG (AID 2283474). An outline of the steps: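 Human liver HepaRG cells are treated 48 h with test chemicals (100 uM top, half-log dilutions, 0.5% DMSO). APOA5 mRNA induction or loss is measured by qRT-PCR relative to vehicle.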

Read-out in test [2]: Apoptosis regulator Bcl-2 (Homo sapiens) (UniProt P10415)
Nature of the test: LTEA_HepaRG_BCL2: Life Technologies and Expression Analysis (LTEA) Assay for Bcl-2 gene using HepaRG (AID 2283475). An outline of the steps:
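Differentiated HepaRG cells in serum-free induction medium were exposed for 48 h to eight half-log concentrations up to 100 uM in 0.5% DMSO, in duplicate. BCL2 mRNA was quantified by TaqMan qRT-PCR normalised to ACTB, GAPDH and POLR2A, with bidirectional fitting versus DMSO.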

Read-out in test [3]: Bcl-2 (BID) gene, BID (gene 637)
Nature of the test: LTEA_HepaRG_BID: Life Technologies and Expression Analysis (LTEA) Assay for Bcl-2 (BID) gene using HepaRG (AID 2283476). The procedure, abridged: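 Differentiated HepaRG cells in serum-free induction medium were exposed in duplicate for 48 h to eight half-log concentrations up to 100 uM in 0.5% DMSO. BID mRNA was quantified by qRT-PCR, normalized to ACTB, GAPDH and POLR2A.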

Read-out in another test: Caspase-3 (Homo sapiens) (UniProt P42574)
Nature of the test: LTEA_HepaRG_CASP3: Life Technologies and Expression Analysis (LTEA) Assay for cysteine-aspartic acid protease (CASP3) using HepaRG (AID 2283477). The procedure, abridged: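 In HepaRG liver cells dosed for 48 h at up to 100 uM (eight-point, duplicate), CASP3 expression changes are scored by qRT-PCR. Activity is fitted in both directions with 0.5% DMSO as baseline.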

Read-out in test [4]: Cytochrome P450 (CYP24A1), CYP24A1 (gene 1591)
Description: LTEA_HepaRG_CYP24A1: Life Technologies and Expression Analysis (LTEA) Assay for Cytochrome P450 (CYP24A1) using HepaRG (AID 2283478). The procedure, abridged:
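Human liver HepaRG cultures receive each chemical for 48 h across an eight-point half-log series topping at 100 uM in 0.5% DMSO. Induction or suppression of CYP24A1 mRNA is scored relative to vehicle after housekeeping-gene normalization.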

Read-out in test [5]: Cytochrome P450 (CYP1A2), CYP1A2 (gene 1544)
Nature of the test: LTEA_HepaRG_CYP1A2: Life Technologies and Expression Analysis (LTEA) Assay for Cytochrome P450 (CYP1A2) using HepaRG (AID 2283479). An outline of the steps:
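Assesses CYP1A2 mRNA in human HepaRG liver cells after 48 h chemical exposure at up to 100 uM. Values come from qRT-PCR with bidirectional curve fitting relative to DMSO.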

Read-out in test [6]: cysteine-aspartic acid protease (CASP8), CASP8 (gene 841)
Description: LTEA_HepaRG_CASP8: Life Technologies and Expression Analysis (LTEA) Assay for cysteine-aspartic acid protease (CASP8) using HepaRG (AID 2283480). The procedure, abridged: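 HepaRG, 48 h exposure, duplicate wells; 8 conc, half-log from 100 uM, 0.5% DMSO. Serum-free induction medium. CASP8 mRNA by TaqMan qRT-PCR, norm. ACTB/GAPDH/POLR2A; gain/loss fitted vs DMSO.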

Read-out in test [7]: Cytochrome P450 (CYP2B6), CYP2B6 (gene 1555)
Description: LTEA_HepaRG_CYP2B6: Life Technologies and Expression Analysis (LTEA) Assay for Cytochrome P450 (CYP2B6) using HepaRG (AID 2283481). The procedure, abridged:
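Using 48 h treatment of HepaRG cells in serum-free induction medium, concentrations spanned half-log steps from 100 uM in 0.5% DMSO vehicle. CYP2B6 mRNA induction or loss is scored by qRT-PCR against DMSO.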

Read-out in test [8]: Cytochrome P450 2C19 (Homo sapiens) (UniProt P33261)
Description: LTEA_HepaRG_CYP2C19: Life Technologies and Expression Analysis (LTEA) Assay for CYP2C19 using HepaRG (AID 2283482). The procedure, abridged: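 Human HepaRG liver cells received test chemicals for 48 h (highest 100 uM, half-log dilutions in 0.5% DMSO). CYP2C19 mRNA induction or loss is read by multiplexed qRT-PCR and fitted in both directions versus vehicle.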

Read-out in the next test: CYP2C8 (gene 1558)
Description: LTEA_HepaRG_CYP2C8: Life Technologies and Expression Analysis (LTEA) Assay for CYP2C8 using HepaRG (AID 2283483). The procedure, abridged:
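CYP2C8 mRNA induction or loss, by qRT-PCR normalized to ACTB/GAPDH/POLR2A, is read in HepaRG cells after 48 h treatment. Concentrations run from 100 uM down in half-log dilutions, with 0.5% DMSO as vehicle and baseline.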

Read-out in another test: CYP2C9 (gene 1559)
Description: LTEA_HepaRG_CYP2C9: Life Technologies and Expression Analysis (LTEA) Assay for CYP2C9 using HepaRG (AID 2283484). An outline of the steps:
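Cells plated 48 h, switched to serum-free induction medium, then treated in duplicate for 48 h at eight concentrations (max 100 uM, 0.5% DMSO). RNA then analysed by qRT-PCR for CYP2C9; curves fitted in both directions relative to DMSO.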

Read-out in the next test: CYP2E1 (gene 1571)
Description: LTEA_HepaRG_CYP2E1: Life Technologies and Expression Analysis (LTEA) Assay for CYP2E1 using HepaRG (AID 2283485). The procedure, abridged:
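HepaRG cells in serum-free induction medium exposed 48 h to test chemicals, 8 half-log concentrations up to 100 uM in 0.5% DMSO, duplicate. CYP2E1 mRNA by qRT-PCR, normalized to ACTB, GAPDH, POLR2A; bidirectional fit versus DMSO.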

Read-out in a further test: CYP4A11 (gene 1579)
Description: LTEA_HepaRG_CYP4A11: Life Technologies and Expression Analysis (LTEA) Assay for CYP4A11 using HepaRG (AID 2283486). An outline of the steps: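 Readout is CYP4A11 mRNA induction or suppression (qRT-PCR, ACTB/GAPDH/POLR2A normalization) in human HepaRG cells after 48 h chemical treatment, concentrations to 100 uM in 0.5% DMSO, fitted bidirectionally against vehicle.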

Read-out in test [9]: Cytochrome P450 3A4 (Homo sapiens) (UniProt P08684)
Nature of the test: LTEA_HepaRG_CYP3A4: Life Technologies and Expression Analysis (LTEA) Assay for CYP3A4 using HepaRG (AID 2283487). An outline of the steps:
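Differentiated HepaRG cells in serum-free induction medium exposed in duplicate for 48 h to 8 half-log concentrations up to 100 uM in 0.5% DMSO. CYP3A4 mRNA measured by qRT-PCR normalized to ACTB, GAPDH and POLR2A; bidirectional fit versus DMSO.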

Read-out in test [10]: DNA damage-inducible transcript 3 (DDIT3), DDIT3 (gene 1649)
Description: LTEA_HepaRG_DDIT3: Life Technologies and Expression Analysis (LTEA) Assay for DNA damage-inducible transcript 3 (DDIT3) using HepaRG (AID 2283488). The procedure, abridged: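 Differentiated human HepaRG cells in serum-free induction medium were exposed in duplicate for 48 h to 8 concentrations (top 100 uM, half-log steps, 0.5% DMSO). DDIT3 mRNA measured by TaqMan qRT-PCR, normalized to ACTB/GAPDH/POLR2A; bidirectional fit versus DMSO.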

Read-out in test [11]: Pro-epidermal growth factor (Homo sapiens) (UniProt P01133)
Description: LTEA_HepaRG_EGF: Life Technologies and Expression Analysis (LTEA) Assay for Epidermal growth factor (EGF) using HepaRG (AID 2283489). The procedure, abridged:
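EGF expression changes in human HepaRG cells are scored by bidirectional fitting relative to 0.5% DMSO controls. Chemicals are tested at eight half-log concentrations up to 100 uM for 48 h in serum-free induction medium.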

Read-out in test [12]: Early growth response protein 1 (EGR1) transcription factor, EGR1 (gene 1958)
Description: LTEA_HepaRG_EGR1: Life Technologies and Expression Analysis (LTEA) Assay for Early growth response protein 1 (EGR1) transcription factor using HepaRG (AID 2283490). An outline of the steps:
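Read-out is EGR1 mRNA level by qRT-PCR, normalized to three housekeeping genes and analysed for gain or loss of signal against 0.5% DMSO. Source cells: human HepaRG, treated 48 h at up to 100 uM in half-log dilutions.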

Read-out in test [13]: Ezrin (EZR), EZR (gene 7430)
Nature of the test: LTEA_HepaRG_EZR: Life Technologies and Expression Analysis (LTEA) Assay for Ezrin (EZR) using HepaRG (AID 2283491). An outline of the steps:
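Differentiated human HepaRG cells, 48 h after plating, were exposed in serum-free induction medium for 48 hours to eight half-log concentrations up to 100 uM in 0.5% DMSO. EZR mRNA was measured by TaqMan qRT-PCR, normalized to ACTB, GAPDH and POLR2A, and fitted bidirectionally against DMSO.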

Read-out in test [14]: Cytochrome P450 3A7 (Homo sapiens) (UniProt P24462)
Description: LTEA_HepaRG_CYP3A7: Life Technologies and Expression Analysis (LTEA) Assay for CYP3A7 using HepaRG (AID 2283492). An outline of the steps:
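Cells were thawed, plated, cultured 48 h, then treated for a further 48 h with chemicals (eight-point half-log series from 100 uM, 0.5% DMSO). RNA was isolated and CYP3A7 expression quantified by qRT-PCR normalised to ACTB, GAPDH and POLR2A.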

The source made the active and inactive calls. How the source made its calls: active means hit-call score of the fitted dose curve at least 0.9, where 1 is the maximum; inactive means score below 0.9.

Chain of Cytochrome P450 3A7 (Homo sapiens) (P24462 whole entry, looked up): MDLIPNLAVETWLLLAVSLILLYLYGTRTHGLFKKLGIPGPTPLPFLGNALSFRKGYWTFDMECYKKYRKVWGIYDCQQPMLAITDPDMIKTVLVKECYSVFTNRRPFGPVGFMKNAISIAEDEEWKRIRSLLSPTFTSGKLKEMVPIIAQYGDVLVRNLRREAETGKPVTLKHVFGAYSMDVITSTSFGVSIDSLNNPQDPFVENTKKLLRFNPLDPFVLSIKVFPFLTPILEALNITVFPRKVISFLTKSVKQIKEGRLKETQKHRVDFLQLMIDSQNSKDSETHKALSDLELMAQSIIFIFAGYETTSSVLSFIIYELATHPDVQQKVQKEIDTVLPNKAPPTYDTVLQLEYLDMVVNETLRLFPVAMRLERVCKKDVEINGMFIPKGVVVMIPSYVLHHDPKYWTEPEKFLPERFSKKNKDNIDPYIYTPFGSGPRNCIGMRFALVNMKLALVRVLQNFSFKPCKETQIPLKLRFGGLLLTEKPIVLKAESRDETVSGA
Chain of Caspase-3 (Homo sapiens) (P42574 whole entry, looked up): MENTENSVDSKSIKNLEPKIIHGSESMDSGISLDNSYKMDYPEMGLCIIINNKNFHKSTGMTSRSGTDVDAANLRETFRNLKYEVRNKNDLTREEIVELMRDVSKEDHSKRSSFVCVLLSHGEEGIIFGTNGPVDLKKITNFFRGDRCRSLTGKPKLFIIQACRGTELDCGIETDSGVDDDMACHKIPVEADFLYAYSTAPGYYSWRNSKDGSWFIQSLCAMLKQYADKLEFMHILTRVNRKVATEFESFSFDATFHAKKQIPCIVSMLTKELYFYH
Chain of Cytochrome P450 3A4 (Homo sapiens) (P08684 whole entry, looked up): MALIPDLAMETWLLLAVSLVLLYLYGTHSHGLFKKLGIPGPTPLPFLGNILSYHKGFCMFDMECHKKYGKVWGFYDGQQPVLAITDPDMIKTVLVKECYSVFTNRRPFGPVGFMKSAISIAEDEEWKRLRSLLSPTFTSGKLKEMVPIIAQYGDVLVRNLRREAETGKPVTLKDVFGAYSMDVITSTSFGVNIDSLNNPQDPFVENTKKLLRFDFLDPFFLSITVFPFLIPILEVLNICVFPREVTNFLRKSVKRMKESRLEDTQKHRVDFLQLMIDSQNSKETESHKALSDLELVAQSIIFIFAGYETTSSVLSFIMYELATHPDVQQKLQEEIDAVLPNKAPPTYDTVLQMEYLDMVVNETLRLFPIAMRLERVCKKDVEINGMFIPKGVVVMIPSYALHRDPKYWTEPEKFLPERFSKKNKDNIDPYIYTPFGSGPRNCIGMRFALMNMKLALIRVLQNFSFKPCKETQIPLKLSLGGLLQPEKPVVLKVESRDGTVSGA
Chain of Apoptosis regulator Bcl-2 (Homo sapiens) (P10415 whole entry, looked up): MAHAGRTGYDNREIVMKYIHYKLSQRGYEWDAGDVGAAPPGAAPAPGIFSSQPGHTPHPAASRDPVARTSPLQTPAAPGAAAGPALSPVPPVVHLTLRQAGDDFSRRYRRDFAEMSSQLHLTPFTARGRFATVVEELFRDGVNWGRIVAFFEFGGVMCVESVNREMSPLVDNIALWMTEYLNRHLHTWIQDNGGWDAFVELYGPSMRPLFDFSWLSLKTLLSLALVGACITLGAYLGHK
Chain of Cytochrome P450 2C19 (Homo sapiens) (P33261 whole entry, looked up): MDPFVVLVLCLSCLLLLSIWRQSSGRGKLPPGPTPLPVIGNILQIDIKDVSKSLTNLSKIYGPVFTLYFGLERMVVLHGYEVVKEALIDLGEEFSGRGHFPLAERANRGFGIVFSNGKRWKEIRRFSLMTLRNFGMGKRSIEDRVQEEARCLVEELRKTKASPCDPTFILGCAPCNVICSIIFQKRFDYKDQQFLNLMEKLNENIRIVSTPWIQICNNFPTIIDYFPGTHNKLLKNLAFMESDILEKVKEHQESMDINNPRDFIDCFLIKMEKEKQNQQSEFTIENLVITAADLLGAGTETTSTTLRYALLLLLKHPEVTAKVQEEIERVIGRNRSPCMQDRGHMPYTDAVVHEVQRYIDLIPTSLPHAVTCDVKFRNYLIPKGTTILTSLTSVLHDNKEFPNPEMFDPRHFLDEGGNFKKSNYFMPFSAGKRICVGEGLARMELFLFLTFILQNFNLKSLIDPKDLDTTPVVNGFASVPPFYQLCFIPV

On to `O=C(O)c1cccc(N(Cc2cccnc2)c2ccc(OC(F)F)c(OC(F)F)c2)c1`, for which the compound was called inactive (in the test with BCL2L11 (gene 10018); in [1]; in test [2]; in test [3]; with Caspase-3 (Homo sapiens); in [5]). In addition, the outcome (in [6]; in test [7]; in test [8]; in the test with CYP2C8 (gene 1558); with CYP2C9 (gene 1559); with CYP4A11 (gene 1579)) was inactive. Moreover, the compound was classed as inactive in [10], in test [11], in test [13] and in [14]. In addition, the AC50 – broadly, the concentration giving half of the maximal activity seen – in test [4] is 0.00316 µM (active); with CYP2E1 (gene 1571), 5.18 µM (active); in test [9] it was 43.5 µM (active); in [12] it was 50 µM (active).
With `COc1cccc(-c2ccc(/C=C\CN3CCCCCC3)cc2Cl)c1`, the result (with BCL2L11 (gene 10018); in test [3]; with Caspase-3 (Homo sapiens); in [4]; in [6]; in test [11]) was inactive. Moreover, the AC50 in test [1] was 71.7 µM (active); in [2] it was 67.4 µM (active); in [5] it was 69.9 µM (active); in test [7] it was 77.3 µM (active); in test [8], 74.9 µM (active); with CYP2C8 (gene 1558), 74.1 µM (active). Also, the AC50 with CYP2C9 (gene 1559) was 70.8 µM (active); with CYP2E1 (gene 1571), 61.8 µM (active); in the test with CYP4A11 (gene 1579) it was 85.4 µM (active); in [9] it was 76.3 µM (active); in test [10] it was 79.4 µM (active); in test [12], 72.7 µM (active). Further, the AC50 is 45.2 µM (active) in test [13] and 81.9 µM (active) in [14].
In the case of `Oc1ccc2c(c1)-c1ccccc1C2`, the compound was classed as inactive (with BCL2L11 (gene 10018); in [1]; in [2]; in test [3]; with Caspase-3 (Homo sapiens); in test [4]). Besides, the compound was classed as inactive (in [6]; in [8]; with CYP2C8 (gene 1558); with CYP2C9 (gene 1559); in the test with CYP2E1 (gene 1571); with CYP4A11 (gene 1579)). Besides, the compound was called inactive in test [9], in test [10], in test [11], in test [12], in [13] and in test [14]. Further, the values for the half-maximal activity concentration (AC50) in test [5] and in test [7] were 21.4 µM (active) and 50 µM (active), respectively.
